Source: PubChem BioAssay (EPA / NIEHS)
Results filed as inconclusive are left out. Active and inactive are the calls of the source. The calls were made as follows, unless noted: active = hit-call score of the fitted dose curve at least 0.9, where 1 is the maximum; inactive = score below 0.9.

Legend:
[1] = molecular target: Glucocorticoid receptor (Homo sapiens) (UniProt P04150); assay: ATG_GR_TRANS: Attagene TRANS-FACTORIAL HepG2 Assay for human Glucocorticoid Receptor (GR) (AID 2282978; active = hit-call score of the fitted dose curve at least 0.9, where 1 is the maximum;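 also: activators score as hits since higher reporter transcript over DMSO is fitted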); conditions: HepG2 Attagene TRANS GR reporter, mRNA transcription
In short: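 Transiently transfected HepG2 cells express chimeric NR-GAL4 proteins acting on GAL4-UAS reporter units. Compounds are applied for 24 h. mRNA induction over DMSO is measured by capillary electrophoresis.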

[2] = ATG_M_06_TRANS: Attagene TRANS-FACTORIAL HepG2 Assay for M06 Transcription Factor (Internal Marker) (AID 2282983; active = hit-call score of the fitted dose curve at least 0.9, where 1 is the maximum); conditions: HepG2 Attagene TRANS M06 internal marker reporter
In short: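 Measured by capillary electrophoresis of fluorescently labelled RT-PCR products, this endpoint reflects reporter mRNA in HepG2 cells harbouring exogenous NR-GAL4 reporter constructs after 24 h exposure, with DMSO as baseline.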

[3] = ATG_M_32_TRANS: Attagene TRANS-FACTORIAL HepG2 Assay for M32 Transcription Factor (Internal Marker) (AID 2282984; active = hit-call score of the fitted dose curve at least 0.9, where 1 is the maximum;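 also: transcript level of a background control reporter unit measured by RT-PCR and capillary electrophoresis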); conditions: HepG2 Attagene TRANS M32 internal marker reporter
In short: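 Human hepatoma HepG2, transient MRTU transfection, 24 h treatment. RNA → RT-PCR → fluorescent primer extension → HpaI digest (2 h, 37 C) → CE. Positive-direction fit vs DMSO.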

[4] = molecular target: Transcriptional activator Myb (Homo sapiens) (UniProt P10242); assay: ATG_Myb_CIS: Attagene CIS-FACTORIAL HepG2 Assay for human Myeloblastosis (Myb) Proto-Oncogene Transcription Factor (AID 2282986); conditions: HepG2 Attagene CIS-FACTORIAL Myb reporter transcription; actives raise or lower the signal
In short: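 Using HepG2 liver cells bearing transiently transfected cis-promoter reporter constructs, the assay measures induction or loss of reporter mRNA after 24 hours of dosing. Detection used fluorescently labeled RT-PCR products separated by capillary electrophoresis.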

[5] = ATG_NFI_CIS: Attagene CIS-FACTORIAL HepG2 Assay for human Nuclear Factor I (NFI) (AID 2282989); conditions: HepG2 cis-regulatory reporter, NFI response element transcription; actives raise or lower the signal
In short: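 Reporter transcripts were measured by RT-PCR with fluorescent primer extension and capillary electrophoresis 24 h post-treatment. HepG2 cells carried transiently transfected cis-regulated reporter constructs reporting endogenous factor activity; gain or loss fitted against DMSO baseline.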

[6] = molecular target: Myc proto-oncogene protein (Homo sapiens) (UniProt P01106); assay: ATG_Myc_CIS: Attagene CIS-FACTORIAL HepG2 Assay for human Myelocytomatosis (Myc) Proto-Oncogene Transcription Factor (AID 2282990); conditions: HepG2, Attagene cis-reporter transcription factor activity; actives raise or lower the signal
In short: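 DMSO-normalised, bidirectionally fitted reporter mRNA signal. HepG2 cells transfected with cis reporter constructs, treated 24 h; transcripts detected by RT-PCR, 6-FAM primer extension and CE.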

[7] = ATG_NF_kB_CIS: Attagene CIS-FACTORIAL HepG2 Assay for human Nuclear Factor Kappa B (NF-kB) (AID 2282991); conditions: HepG2 Attagene cis-factorial NF-kB reporter mRNA; actives raise or lower the signal
In short: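 DMSO served as negative control and baseline for bidirectional curve fitting. Transiently transfected HepG2 cells were dosed for 24 h, then reporter transcripts were measured by RT-PCR with capillary electrophoresis detection.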

[8] = ATG_NRF2_ARE_CIS: Attagene CIS-FACTORIAL HepG2 Assay for human Nuclear Factor Erythroid 2 Related Factor 2 (NFR2) response to Antioxidant Response Elements (ARE) (AID 2282992); conditions: HepG2 Attagene ARE/NRF2 reporter, transcription factor activity; actives raise or lower the signal;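 as to AC50: reporter mRNA level measured by RT-PCR and capillary electrophoresis fluorescence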
In short: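 Cis-factorial assay: transfected HepG2 reporter library, 24 h dosing, mRNA readout via RT-PCR/CE; DMSO-referenced bidirectional analysis.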

[9] = ATG_Oct_MLP_CIS: Attagene CIS-FACTORIAL HepG2 Assay for human Octamer-Binding Transcription Factor (Oct) (AID 2282993); conditions: HepG2 Attagene cis-factorial Oct reporter, mRNA; actives raise or lower the signal
In short: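 Readout is reporter transcript level from RT-PCR with fluorescent primer extension and capillary electrophoresis, fitted in both directions against DMSO. Transfected HepG2 reporter units report endogenous factor activity after 24 h dosing.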

[10] = molecular target: Cellular tumor antigen p53 (Homo sapiens) (UniProt P04637); assay: ATG_p53_CIS: Attagene CIS-FACTORIAL HepG2 Assay for human p53 Transcription Factor (AID 2282994); conditions: HepG2 p53 cis-element reporter, Attagene mRNA; actives raise or lower the signal
In short: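 Using HepG2 hepatoma cells carrying cis-acting multiplexed reporters, mRNA induction is detected after a 24 h exposure. Gain- and loss-of-signal responses are fitted relative to DMSO-treated cells.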

[11] = molecular target: Nuclear receptor subfamily 4 group A member 2 (Homo sapiens) (UniProt P43354); assay: ATG_NURR1_TRANS: Attagene TRANS-FACTORIAL HepG2 Assay for human Nuclear Receptor Related Protein 1 (NURR1) (AID 2282985; active = hit-call score of the fitted dose curve at least 0.9, where 1 is the maximum); conditions: HepG2 Attagene TRANS reporter, mRNA readout
In short: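 After 24 h chemical dosing, total RNA from transiently transfected HepG2 cells was reverse-transcribed and reporter cDNA PCR-amplified, FAM-labelled and analysed by capillary electrophoresis. Activity fitted in positive direction, DMSO as negative control.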

[12] = molecular target: Nuclear respiratory factor 1 (Homo sapiens) (UniProt Q16656); assay: ATG_NRF1_CIS: Attagene CIS-FACTORIAL HepG2 Assay for human Nuclear Respiratory Factor 1 (NRF1) Orphan Gene (AID 2282987); conditions: HepG2 NRF1 cis-element reporter, Attagene multiplex; actives raise or lower the signal
In short: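 Reporter mRNA induction or loss in HepG2 cells after 24 h dosing; cis-regulated reporter constructs report endogenous transcription-factor activity. Quantified by RT-PCR/capillary electrophoresis fluorescence, DMSO-referenced.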

[13] = molecular target: Oxysterols receptor LXR-beta (Homo sapiens) (UniProt P55055); assay: ATG_LXRb_TRANS: Attagene TRANS-FACTORIAL HepG2 Assay for human Liver X Receptor beta (LXRb) (AID 2282981; active = hit-call score of the fitted dose curve at least 0.9, where 1 is the maximum); conditions: HepG2 Attagene TRANS GAL4-LXRb reporter, mRNA
In short: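 In this TRANS format, exogenous chimeric NR-Gal4 protein activity, not endogenous factors, drives reporter expression in transfected human HepG2 cells. Exposure lasted 24 h; reporter mRNA was read by fluorescent capillary electrophoresis.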

[14] = molecular target: Hepatocyte nuclear factor 4-alpha (Homo sapiens) (UniProt P41235); assay: ATG_HNF4a_TRANS: Attagene TRANS-FACTORIAL HepG2 Assay for human Hepatocyte Nuclear Factor 4 alpha (HNF4a) (AID 2282982; active = hit-call score of the fitted dose curve at least 0.9, where 1 is the maximum); conditions: HepG2 HNF4a transactivation reporter, mRNA readout
In short: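 Cells used were human HepG2, transiently carrying GAL4-UAS reporter units read out against exogenous NR-GAL4 chimeras. Reporter transcript levels after 24 h dosing were quantified by fluorescent RT-PCR and capillary electrophoresis.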

[15] = BSK_3C_TissueFactor: BioMAP Diversity Plus: 3C Assay for Tissue Factor Biomarker Activity (AID 2282997); conditions: BioMAP 3C HUVEC, tissue factor biomarker readout; actives raise or lower the signal
In short: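 Values derive from bidirectional curve fitting against DMSO of Tissue Factor ELISA signals, taken 24 h after dosing primary human umbilical vein endothelial cells.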

[16] = BSK_3C_uPAR: BioMAP Diversity Plus: 3C Assay for Urokinase-type plasminogen activator receptor (uPAR) Biomarker Activity (AID 2282998); conditions: BioMAP 3C HUVEC, uPAR biomarker ELISA; actives raise or lower the signal
In short: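 Cell-surface uPAR on HUVEC (3C system) read by ELISA at 24 h post-treatment, with DMSO as baseline and fitting in both directions. Parallel cultures stained with SRB to flag overt cytotoxicity.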

[17] = BSK_3C_VCAM1: BioMAP Diversity Plus: 3C Assay for Vascular cell adhesion molecule 1 (VCAM1) Biomarker Activity (AID 2282999); conditions: BioMAP 3C HUVEC, VCAM1 ELISA, cytokine-stimulated; actives raise or lower the signal
In short: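 Human umbilical vein endothelial cells were dosed with compound for 24 h, after which cell-surface VCAM-1 was quantified by ELISA. Bidirectional curve fitting used DMSO as negative control and activity baseline.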

[18] = BSK_4H_Eotaxin3: BioMAP Diversity Plus: 4H Assay for Eotaxin 3 Biomarker Activity (AID 2283000); conditions: primary human endothelial cells (HUVEC); actives raise or lower the signal
In short: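 Endothelial primary cells (human umbilical vein) exposed to compound for 24 h. ELISA detection of Eotaxin-3.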

Measured: AC50

Chain of Nuclear respiratory factor 1 (Homo sapiens) (Q16656 whole entry, looked up): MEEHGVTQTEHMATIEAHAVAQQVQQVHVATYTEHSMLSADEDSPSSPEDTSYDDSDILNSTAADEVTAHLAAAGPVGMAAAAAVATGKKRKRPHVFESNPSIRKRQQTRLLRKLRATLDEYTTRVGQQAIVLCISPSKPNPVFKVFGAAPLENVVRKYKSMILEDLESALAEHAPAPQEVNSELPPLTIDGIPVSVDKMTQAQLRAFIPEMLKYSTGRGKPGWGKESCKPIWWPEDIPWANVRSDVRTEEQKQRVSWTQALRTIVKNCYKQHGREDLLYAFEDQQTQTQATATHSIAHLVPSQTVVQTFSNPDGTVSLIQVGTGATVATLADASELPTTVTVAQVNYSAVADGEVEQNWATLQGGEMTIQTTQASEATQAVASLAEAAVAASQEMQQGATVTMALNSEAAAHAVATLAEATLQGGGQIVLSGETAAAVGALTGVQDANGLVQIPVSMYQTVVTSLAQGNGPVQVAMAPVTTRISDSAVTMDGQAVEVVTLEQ
Chain of Glucocorticoid receptor (Homo sapiens) (P04150 whole entry, looked up, the tested form may be a part): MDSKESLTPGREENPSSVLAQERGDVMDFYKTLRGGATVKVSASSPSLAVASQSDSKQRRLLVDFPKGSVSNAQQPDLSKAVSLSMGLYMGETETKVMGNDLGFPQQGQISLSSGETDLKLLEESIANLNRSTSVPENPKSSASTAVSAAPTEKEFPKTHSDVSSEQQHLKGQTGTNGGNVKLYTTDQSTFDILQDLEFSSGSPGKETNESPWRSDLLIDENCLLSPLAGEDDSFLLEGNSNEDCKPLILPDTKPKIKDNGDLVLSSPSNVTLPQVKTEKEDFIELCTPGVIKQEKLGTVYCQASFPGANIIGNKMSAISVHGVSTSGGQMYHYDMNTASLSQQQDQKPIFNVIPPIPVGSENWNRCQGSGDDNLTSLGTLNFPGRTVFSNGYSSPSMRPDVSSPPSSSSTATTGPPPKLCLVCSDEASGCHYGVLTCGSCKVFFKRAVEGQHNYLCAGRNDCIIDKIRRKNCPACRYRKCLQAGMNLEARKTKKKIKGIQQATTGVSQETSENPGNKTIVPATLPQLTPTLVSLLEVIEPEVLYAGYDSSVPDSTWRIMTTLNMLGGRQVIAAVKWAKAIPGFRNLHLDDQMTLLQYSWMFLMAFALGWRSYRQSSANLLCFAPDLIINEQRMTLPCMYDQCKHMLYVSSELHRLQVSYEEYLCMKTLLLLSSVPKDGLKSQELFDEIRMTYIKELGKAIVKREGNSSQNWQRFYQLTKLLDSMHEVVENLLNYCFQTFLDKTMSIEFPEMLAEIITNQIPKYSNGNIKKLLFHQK
Chain of Hepatocyte nuclear factor 4-alpha (Homo sapiens) (P41235 whole entry, looked up, the tested form may be a part): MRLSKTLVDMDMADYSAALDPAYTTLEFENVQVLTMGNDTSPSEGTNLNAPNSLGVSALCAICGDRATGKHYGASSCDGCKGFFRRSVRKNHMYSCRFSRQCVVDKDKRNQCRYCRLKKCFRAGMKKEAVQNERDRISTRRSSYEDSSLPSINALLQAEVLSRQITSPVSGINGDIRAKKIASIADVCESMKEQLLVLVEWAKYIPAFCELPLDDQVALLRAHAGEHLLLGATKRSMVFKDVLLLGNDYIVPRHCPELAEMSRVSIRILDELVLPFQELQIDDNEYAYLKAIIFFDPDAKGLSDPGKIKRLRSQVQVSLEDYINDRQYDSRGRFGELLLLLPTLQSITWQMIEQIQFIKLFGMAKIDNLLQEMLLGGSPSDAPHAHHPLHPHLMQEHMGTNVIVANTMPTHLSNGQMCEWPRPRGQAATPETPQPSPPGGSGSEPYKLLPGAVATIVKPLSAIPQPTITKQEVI
Chain of Nuclear receptor subfamily 4 group A member 2 (Homo sapiens) (P43354 whole entry, looked up): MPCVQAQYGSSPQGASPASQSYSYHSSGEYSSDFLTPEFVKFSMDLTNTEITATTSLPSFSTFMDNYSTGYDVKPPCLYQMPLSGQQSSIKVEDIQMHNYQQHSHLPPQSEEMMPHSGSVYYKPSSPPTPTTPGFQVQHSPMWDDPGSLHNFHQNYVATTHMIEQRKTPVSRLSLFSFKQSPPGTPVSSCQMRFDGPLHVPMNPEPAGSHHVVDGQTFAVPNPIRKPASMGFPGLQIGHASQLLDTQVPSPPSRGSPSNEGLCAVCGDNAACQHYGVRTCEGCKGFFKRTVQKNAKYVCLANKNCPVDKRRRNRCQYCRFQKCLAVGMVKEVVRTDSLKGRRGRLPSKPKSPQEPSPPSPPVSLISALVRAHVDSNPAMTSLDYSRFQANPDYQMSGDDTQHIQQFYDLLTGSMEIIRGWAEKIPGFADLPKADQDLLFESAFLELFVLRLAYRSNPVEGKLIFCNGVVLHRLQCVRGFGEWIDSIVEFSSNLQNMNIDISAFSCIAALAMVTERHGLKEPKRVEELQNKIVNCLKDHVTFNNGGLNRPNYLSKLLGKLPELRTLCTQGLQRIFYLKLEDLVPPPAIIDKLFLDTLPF
Chain of Transcriptional activator Myb (Homo sapiens) (P10242 whole entry, looked up): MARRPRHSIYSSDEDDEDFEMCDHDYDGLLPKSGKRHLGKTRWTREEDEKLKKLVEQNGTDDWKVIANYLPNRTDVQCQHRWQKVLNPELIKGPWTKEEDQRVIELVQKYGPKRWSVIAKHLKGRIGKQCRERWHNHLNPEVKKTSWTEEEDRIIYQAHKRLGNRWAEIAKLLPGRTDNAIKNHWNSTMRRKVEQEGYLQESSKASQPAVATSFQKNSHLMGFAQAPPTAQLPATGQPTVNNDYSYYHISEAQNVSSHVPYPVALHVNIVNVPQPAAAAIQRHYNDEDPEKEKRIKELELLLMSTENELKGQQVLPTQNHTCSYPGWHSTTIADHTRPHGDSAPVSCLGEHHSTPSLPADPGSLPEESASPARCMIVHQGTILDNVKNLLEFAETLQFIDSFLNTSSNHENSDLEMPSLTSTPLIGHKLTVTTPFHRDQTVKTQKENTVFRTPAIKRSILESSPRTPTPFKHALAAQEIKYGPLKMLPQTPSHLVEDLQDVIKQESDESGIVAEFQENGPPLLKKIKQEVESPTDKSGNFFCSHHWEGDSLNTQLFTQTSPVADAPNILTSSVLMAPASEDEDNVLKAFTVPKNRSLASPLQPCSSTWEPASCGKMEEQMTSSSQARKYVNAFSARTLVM
Chain of Myc proto-oncogene protein (Homo sapiens) (P01106 whole entry, looked up): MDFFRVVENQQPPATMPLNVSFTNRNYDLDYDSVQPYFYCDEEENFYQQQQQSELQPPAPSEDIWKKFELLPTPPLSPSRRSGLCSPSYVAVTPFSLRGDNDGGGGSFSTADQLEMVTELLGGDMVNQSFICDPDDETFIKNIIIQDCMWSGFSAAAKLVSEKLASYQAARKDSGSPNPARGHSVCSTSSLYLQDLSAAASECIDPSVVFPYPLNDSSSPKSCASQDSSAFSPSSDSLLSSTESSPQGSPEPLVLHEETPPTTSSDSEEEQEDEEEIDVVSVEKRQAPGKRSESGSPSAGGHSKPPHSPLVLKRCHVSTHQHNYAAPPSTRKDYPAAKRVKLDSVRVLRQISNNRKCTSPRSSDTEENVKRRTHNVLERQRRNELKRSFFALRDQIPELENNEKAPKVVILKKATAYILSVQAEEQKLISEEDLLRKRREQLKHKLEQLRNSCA
Chain of Cellular tumor antigen p53 (Homo sapiens) (P04637 whole entry, looked up): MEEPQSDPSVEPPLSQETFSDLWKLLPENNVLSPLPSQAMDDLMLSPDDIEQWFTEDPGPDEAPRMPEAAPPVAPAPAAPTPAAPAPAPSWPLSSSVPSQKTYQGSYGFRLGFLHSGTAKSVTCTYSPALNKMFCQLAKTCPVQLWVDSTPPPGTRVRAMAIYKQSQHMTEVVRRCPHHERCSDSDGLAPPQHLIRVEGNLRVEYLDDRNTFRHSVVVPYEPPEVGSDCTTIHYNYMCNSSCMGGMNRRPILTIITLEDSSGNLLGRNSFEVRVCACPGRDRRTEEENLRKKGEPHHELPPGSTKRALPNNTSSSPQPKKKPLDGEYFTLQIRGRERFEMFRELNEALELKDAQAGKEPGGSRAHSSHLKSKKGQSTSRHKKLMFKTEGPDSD
Chain of Oxysterols receptor LXR-beta (Homo sapiens) (P55055 whole entry, looked up, the tested form may be a part): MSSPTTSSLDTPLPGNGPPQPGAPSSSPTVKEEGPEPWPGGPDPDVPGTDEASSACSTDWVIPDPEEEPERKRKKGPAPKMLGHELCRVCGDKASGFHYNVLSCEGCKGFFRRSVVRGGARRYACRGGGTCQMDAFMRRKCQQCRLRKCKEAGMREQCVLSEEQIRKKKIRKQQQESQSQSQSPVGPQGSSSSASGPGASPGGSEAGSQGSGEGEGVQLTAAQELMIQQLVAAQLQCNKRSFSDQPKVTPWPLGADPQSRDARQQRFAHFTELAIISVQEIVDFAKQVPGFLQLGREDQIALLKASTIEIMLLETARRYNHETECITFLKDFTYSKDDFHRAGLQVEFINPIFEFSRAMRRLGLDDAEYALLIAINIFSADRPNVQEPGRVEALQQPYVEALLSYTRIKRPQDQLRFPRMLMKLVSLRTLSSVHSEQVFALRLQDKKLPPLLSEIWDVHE

CCCSc1ccc2nc(NC(=O)OC)[nH]c2c1
inactive: [1] | [2] | [3] | [4] | [5] | [6] | [7] | [8] | [9] | [10]

CCCC(=O)OCCc1ccccc1
inactive: [1] | [2] | [11] | [4] | [12] | [5] | [6] | [8] | [10]

CCC(C)S (stereo unspecified)
inactive: [1] | [13] | [3] | [4] | [12] | [5] | [6] | [7] | [8] | [10]

CCc1ccc(O)cc1
inactive: [1] | [14] | [2] | [3] | [11] | [4] | [12] | [5] | [6] | [7] | [8] | [9] | [10]

Nc1ccc(Cl)c([N+](=O)[O-])c1
inactive: [1] | [14] | [2] | [3] | [11] | [12] | [5] | [6] | [7] | [8] | [9] | [10]

CC1=CC[C@@]23C[C@@H]1C(C)(C)[C@@H]2CC[C@H]3C
active: [8] 100 µM
inactive: [1] | [2] | [3] | [11] | [4] | [12] | [5] | [6] | [7] | [9] | [10]

CC(C)Nc1nc(N)nc(Cl)n1
inactive: [1] | [14] | [2] | [11] | [12] | [5] | [6] | [7] | [8] | [9] | [10]

CC=Cc1ccc(OCC)c(O)c1
inactive: [1] | [14] | [2] | [3] | [11] | [4] | [5] | [6] | [8] | [9] | [10] | [15] | [16] | [17] | [18]

COC(=O)c1ccc([N+](=O)[O-])cc1
inactive: [1] | [14] | [2] | [3] | [11] | [4] | [12] | [5] | [6] | [7] | [8] | [9] | [10]

C=C(C)CNCC
inactive: [1] | [14] | [2] | [3] | [11] | [4] | [12] | [5] | [6] | [7] | [8] | [9] | [10]

CS(=O)(=O)c1ccc(C2=C(c3ccccc3)C(=O)OC2)cc1
inactive: [1] | [14] | [3] | [4] | [12] | [5] | [6] | [7] | [8] | [10] | [15] | [16] | [17] | [18]

C=CCOC(=O)CCCCCC
inactive: [1] | [14] | [2] | [3] | [11] | [4] | [12] | [5] | [6] | [7] | [8] | [9] | [10]

BrCc1cccc(Oc2ccccc2)c1
active: [8] 58.4 µM
inactive: [1] | [13] | [2] | [3] | [4] | [12] | [5] | [6] | [7] | [9]

CCCCCCCC/C=C\CCCCCCCC(=O)OCC
inactive: [1] | [11] | [4] | [12] | [5] | [6] | [8] | [9]

OCCCCC(O)CO (stereo unspecified)
inactive: [1] | [2] | [4] | [12] | [5] | [6] | [7] | [8] | [9] | [10]

CC(=O)NCCO
inactive: [1] | [14] | [3] | [12] | [5] | [6] | [7] | [8] | [9] | [10]

COc1ccc(N)c([N+](=O)[O-])c1
inactive: [1] | [2] | [11] | [4] | [12] | [5] | [6] | [7] | [8] | [9] | [10]

c1ccc(Oc2ccccc2)cc1
active: [15] 30.7 µM | [16] 30.6 µM | [17] 30.7 µM | [18] 31.5 µM
inactive: [1] | [14] | [3] | [11] | [4] | [12] | [5] | [6] | [7] | [8] | [9] | [10]

O=P(O)(O)O
inactive: [1] | [14] | [2] | [11] | [4] | [12] | [5] | [7] | [8] | [9]

Cc1ccc2c(c1)C(=O)OC2=O
inactive: [1] | [14] | [3] | [4] | [12] | [5] | [6] | [8] | [9] | [10]
